# TexasRed fluor = Texas Red fluorescence interference in TRb-SRC2 counter-screen | TRb/SRC2 Texas Red total fluorescence interference | Potency, µM (titrated, usually from 106 µM), without a hit: at the highest dose fluorescence change, negative = quenching | 0.29% of 280,000 active | AID 1479; active = well fitted curve in either direction with a large enough effect; inconclusive = small, poorly fitted or top-dose-only effect
#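 Human TRb ligand-binding domain at 0.6 uM with 20 nM Texas Red SRC2 peptide in Tris buffer containing 1 uM T3 and 5% DMSO, incubated with compound 5 h at ambient temperature. Total fluorescence (555/632 nm) calculated as parallel + 2 × perpendicular.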
# Tau ThT inhib = tau fibrillization inhibition (ThT binding). P10636. recombinant tau K18 P301L, heparin-induced fibrillization, ThT fluorescence. Potency, µM (top dose mostly 57.4 µM), for the others: at the highest dose activity, negative = inhibition, most hits filed as inhibitors. 2.1% of 270,000 active. AID 1460; also: nearly all actives have a fitted effect of over 55% in size
# Target sequence (P10636 561-689 P618L limits assumed): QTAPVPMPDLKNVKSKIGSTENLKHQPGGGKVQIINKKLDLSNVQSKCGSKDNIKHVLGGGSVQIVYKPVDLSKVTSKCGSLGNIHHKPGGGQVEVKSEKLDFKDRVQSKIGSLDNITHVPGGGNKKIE
#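 In this qHTS, human K18 P301L tau is incubated with compound and heparin for 6 hr at 37 C, and Thioflavin T fluorescence then reports fibril load.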
# GoLoco inh red = RGS12 GoLoco-Gai1 interaction inhibition; P63096; Gai1:RGS12 GoLoco peptide FP, rhodamine, 10 min; Potency, µM (series often up to 61.6 µM), for inactives: top-dose activity, negative = inhibition, most hits filed as inhibitors; 0.44% of 230,000 active; AID 880; active = well fitted inhibition curve with a large enough effect, not every such curve was filed as active; inactive = no such curve, though single readings can be large or run the other way; also: nearly all actives have a fitted effect of over 30% in size
# TRb-SRC2 inh = disrupts binding of human TR beta to SRC2 | P10828 | TRbeta-SRC2 peptide binding, fluorescence polarization; receptor liganded with 1 µM T3 | Potency, µM (doses to about 106 µM), without a hit: at the top dose activity change, negative = inhibition, hits mostly inhibitors | 0.065% of 280,000 active | AID 1469;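 also: plate controls were bound peptide for no effect and peptide without receptor for full effect; nearly all actives have a fitted effect of over 50% in size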
# Target sequence (P10828 whole entry, looked up): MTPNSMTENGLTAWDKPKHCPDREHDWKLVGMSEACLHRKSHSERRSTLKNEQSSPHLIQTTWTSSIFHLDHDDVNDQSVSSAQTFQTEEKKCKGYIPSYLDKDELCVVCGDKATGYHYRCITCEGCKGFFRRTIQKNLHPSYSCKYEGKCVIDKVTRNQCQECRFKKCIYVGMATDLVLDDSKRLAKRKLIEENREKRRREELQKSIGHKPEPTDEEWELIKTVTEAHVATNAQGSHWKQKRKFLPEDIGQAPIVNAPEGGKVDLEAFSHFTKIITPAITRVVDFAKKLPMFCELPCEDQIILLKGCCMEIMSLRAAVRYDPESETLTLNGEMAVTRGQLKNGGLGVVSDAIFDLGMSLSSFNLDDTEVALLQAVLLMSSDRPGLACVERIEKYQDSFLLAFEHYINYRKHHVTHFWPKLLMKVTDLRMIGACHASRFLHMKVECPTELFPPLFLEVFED
#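 Fluorescence polarization of 20 nM Texas Red SRC2 peptide (20-aa NR interaction domain) bound to 0.6 uM human TRb ligand-binding domain, with 1 uM T3, after 5 hr at ambient temperature; inhibition seen as decreased polarization.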
# Tau fluor counter = counter-screen for tau fibril formation inhibitors; AID 1463; 0.93% of 280,000 active; Potency, µM (titrated, usually from 57.7 µM), without a hit: top-dose activity change, negative = decrease; tau K18 P301L Alexa594 fluorescence, heparin fibrillization; also: nearly all actives have a fitted effect of over 55% in size
#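 Human tau K18 P301L (15 uM unlabeled, 0.24 uM Alexa 594-labeled) in 100 mM sodium acetate pH 7 with 20 uM heparin, 6 hr at 37 C. ThT 30 uM added, 1 hr ambient; Alexa 594 FP and total fluorescence read at 555/632 nm.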
# Tau fibril FP = inhibitors of human tau fibril formation. P10636. K18 P301L tau heparin fibrillization, Alexa594 FP, 6 h. Potency, µM (top dose mostly 57.7 µM), without a hit: at the highest dose activity, negative = inhibition, actives largely listed as inhibitors. 0.39% of 280,000 active. AID 1468; also: nearly all actives have a fitted effect of over 55% in size
#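 FP of Alexa 594-tau after heparin (20 uM) induction. Substrate: human K18 P301L, 15 uM unlabeled, 0.24 uM labeled. Buffer 100 mM sodium acetate pH 7. 6 hr, 37 C.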
# Numbers without * were called inactive; ? = inconclusive; . = not tested or not shown; ! = not confirmed by another sample; [ ] = another dose, or the depositor's remark. This is a sample that favours compounds with a hit; in the whole collection about 3.2% have one here. Unless noted, calls follow the shape of the dose curve; as a rule, active = well fitted curve in the direction sought with a large enough effect; inconclusive = small, poorly fitted or top-dose-only effect, or another doubt; inactive = no such curve, though single readings can be large; an effect the other way counts as inactive or inconclusive. Unless noted, % is scaled to controls: 0 for no effect and ±100 for the full control effect; potency is read from the fitted curve at half-maximal effect.
SMILES,TexasRed fluor,Tau ThT inhib,GoLoco inh red,TRb-SRC2 inh,Tau fluor counter,Tau fibril FP
Cc1cccc(NC(=O)CSc2nc(N)cc(N)n2)c1,-0.3%,-2.1%,9.4%,12.8%,-2.7%,-8.5%
CC1CCN(S(=O)(=O)c2ccc(C(=O)Nc3ccccc3-c3nc4ccccc4[nH]3)cc2)CC1,-1.3%,17.8%,-1.4%,-3.8%,?,28.2µM*
O=C1C(Nc2ccccc2)=CC(=O)c2ncccc21,-8.6%,14.1µM*,-0.1%,3.9%,?,?
Cc1ccccc1NC(=S)NCc1ccc2[nH]c3c(c2c1)CCCC3,-1.3%,-0.3%,4.9%,2.0%,-0.6%,-0.7%
CN(C)C1CCc2[nH]c3ccc(NC(=O)c4ccc(F)cc4)cc3c2C1 (stereo unspecified),1.6%,.,.,5.6%,.,.
COc1ccc(-c2ccc(OC)c(C3C4C=CCC(C)C4C(=O)N3Cc3ccccc3)c2)cc1 (stereo unspecified),0.2%,.,.,1.5%,.,.
COc1ccc(-c2nc(-c3ccccc3)c(NC(C)C)o2)cc1,-2.3%,1.6%,2.8%,5.1%,2.4%,6.1%
CC(=O)c1ccc(OC(=O)CCc2nc3ccccc3s2)cc1,0.5%,15.8µM*,17.7%,-0.6%,-15.8%,?
CN(C)c1ccc(-c2ccc3ncnc(NC4CC4)c3c2)cc1,.,.,3.2%,.,.,.
COc1ccc(/C=C/C(=O)c2c(OC)cc(O)cc2OC)cc1,0.8%,.,.,3.9%,.,.
O=C(/C=C/c1cccc([N+](=O)[O-])c1)Nc1cccc(NC(=O)c2cccs2)c1,-6.5%,?,9.1%,-2.6%,12.6µM*[quencher],?
O=C(Oc1ccc(Cl)cc1)c1ccc(N2CCOCC2)c([N+](=O)[O-])c1,-2.5%,?,-18.5%,1.5%,?,1.7%
O=C1NN(c2ccccc2)C(=O)/C1=C/c1ccc(-c2ccc(Cl)c(C(=O)O)c2)o1,-0.3%,7.08µM*,-10.4%,4.9%,?,-9.0%
COC(=O)C1=C(C(=O)OC)[C@@H]2N(C)c3ccc(OC)cc3[C@@]23C[C@@H](C(=O)OC)N(S(=O)(=O)c2ccc(C)cc2)C3=N1,-2.3%[11.2 µM],1.1%[11.5 µM],1.0%[14.2 µM],7.0%[11.2 µM],-8.1%[11.6 µM],-0.8%[11.6 µM]
O=C(C1=C(O)C(=O)N(c2ncccn2)C1c1ccc(Cl)cc1)c1ccco1 (stereo unspecified),.,-11.6%,23.9%,.,-6.4%,2.3%
O=C(C[n+]1ccc(CCSc2ccc(F)cc2)cc1)c1ccccc1,0.2%,28.2µM*,90.4%,-3.1%,-13.9%,?
O=C(O)CC(O)CC(O)/C=C/c1c(C2CC2)nc2ccccc2c1-c1ccc(F)cc1 (stereo unspecified),-2.7%,.,8.6%,8.1%,.,.
NC(=O)c1sc2nc(-c3ccco3)ccc2c1N,-22.5%,6.31µM*,-1.4%,-8.5%,?,0.3%
Cc1cc(N2CCN(C)CC2)nc2ccc(NC(=S)NC3CC3)cc12,0.3%,-12.1%,-1.8%,-6.4%,-4.8%,0.4%
CC/C=C/[C@@H](c1ccccc1)[C@H](C)C(O)CC(=O)SC(C)(C)C (stereo partly specified),-0.8%,.,.,-4.1%,.,.
O=[N+]([O-])c1ccc2[nH]c(O)c(N=NC(=S)Nc3cccnc3)c2c1,-24.2%,2.24µM*,7.9%,-0.9%,?,12.2%
CCc1nnc(NC(=O)CSc2nc3c(cc2C#N)CCC3)s1,-0.1%,2µM*,1.2%,-3.5%,-15.7%,0.0%
CCCCCCCCCCCCCCC,-1.3%[201 µM],.,.,4.8%[201 µM],.,.
CN1C=CC(=C2C=CN(C)C=C2)C=C1,-25.0%,.,.,-2.7%,.,.
CC1=NOC(=O)/C1=C/c1ccc(-c2ccc(Cl)cc2)o1,-8.4%,17.8µM*,-6.6%,1.7%,?,-8.1%
SMILES,TexasRed fluor,Tau ThT inhib,GoLoco inh red,TRb-SRC2 inh,Tau fluor counter,Tau fibril FP
O=C(O)c1cc(-c2ccc(/C=C3\NC(=O)N(c4ccccc4)C3=O)o2)ccc1Cl,-4.4%,?,-3.3%,-2.0%,-25.1%,-16.8%
COc1ccc(NC(=S)NNc2ccc([N+](=O)[O-])cc2S(=O)(=O)Nc2ccc(C)cc2C)cc1,0.9%,31.6µM*,138.8%,-1.0%,14.1µM*[quencher],-5.1%
CCCCCCC1=Cc2cc(OC)c(OC)cc2C(C2(C(=O)OCC)CCCC2=O)O1 (stereo unspecified),-17.4%[11.2 µM],-5.7%[11.5 µM],.,2.6%[11.2 µM],-11.7%[11.6 µM],-13.7%[11.6 µM]
Oc1ccc2ccccc2c1CN(Cc1c(O)ccc2ccccc12)C1CCCCC1,.,.,4.0%[14.2 µM],.,.,.
COc1ccc(-c2nc(N=Nc3ccc(O)cc3)n[nH]2)cc1,-11.9%,2.82µM*,3.5%,-8.3%,-20.2%,0.9%
O=C(OC1Cc2c(O)cc(O)cc2OC1c1cc(O)c(O)c(O)c1-c1c(C2Oc3cc(O)cc(O)c3CC2OC(=O)c2cc(O)c(O)c(O)c2)cc(O)c(O)c1O)c1cc(O)c(O)c(O)c1 (stereo unspecified),-28.2%,25.1µM*,24.9%,5.6%,14.1µM*[quencher],?
CC(=O)c1ccc(NC(=O)c2ccc3c(c2)N(Cc2cccc(Cl)c2)C(=O)c2ccccc2S3(=O)=O)cc1,-1.2%,-10.2%,.,7.0%,?,15.8µM*
Nc1cccc2c1C(=O)N(C(=O)/C=C/c1cccc(F)c1)C2=O,-2.5%,14.1µM*,-4.8%,3.3%,-15.7%,?
CCN(CC)S(=O)(=O)c1ccc(N=NC2=C(O)CC(C)(C)CC2=O)cc1,0.7%,-3.3%,5.4%,2.1%,-4.6%,-3.6%
COc1cc(/C=N/NC(=O)/C(=C\c2ccc([N+](=O)[O-])cc2)NC(=O)c2ccccc2)cc(OC)c1O,-4.0%,28.2µM*,-7.1%,-8.3%,?,15.4%
CC(C)C(=O)Nc1ccc(NC(=S)NC(=O)c2ccc([N+](=O)[O-])cc2)cc1,0.2%,7.08µM*,6.7%,-7.4%,-28.3%,-1.8%
COC(=O)N1CC=CC1(C)C(=O)NCc1ccc(C)o1 (stereo unspecified),3.6%,22.4µM*,-37.9%,10.9%,-19.2%,?
O=C1/C(=C\c2ccco2)CCC/C1=C\c1ccco1,-0.3%,17.8µM*,33.1%,8.9%,-25.6%,?
CCCN(CCC)C(=O)CSc1nnc2cc(C)c3cc(C)cc(C)c3n12,-9.9%,-6.3%,.,-4.2%,-8.4%,-4.8%
Oc1ccc2ccccc2c1/C=N/Nc1nnc(-c2ncc[nH]2)c2ccccc12,-2.8%,3.98µM*,1.9%,11.3%,8.91µM*[quencher],?
CCOC(=O)N1CCc2c(sc(NCc3sccc3C)c2C(=O)Nc2cc(OC)ccc2OC)C1,-5.5%,?,.,-0.5%,?,-1.8%
CC1=C(C(=O)Nc2ccc(C)cc2C)C(c2ccccc2F)n2nc(SCC(=O)c3ccc(C)cc3)nc2N1 (stereo unspecified),0.0316µM*[quencher],?,.,-17.7%,27.2%,?
CC(=O)OCOC(=O)CNc1ccccc1OCCOc1ccccc1NCC(=O)OCOC(C)=O,?,.,.,-1.0%,.,.
